# Only some compounds are listed: those with a hit (about 27% of all), similar ones and a draw of the others.
# EphB4 ephrin blk – EphB4-ephrin-B2 interaction antagonism; 0.15% of 97,000 active; EphB4 LBD / TNYL-RAW-Alexa532 peptide, fluorescence polarization; inhibition, % at 7 µM; P54760;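 active means inhibition above the screen-wide mean inhibition plus 3 SD, cut at about 15% in these data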;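 further: 0% = DMSO wells and 100% = excess unlabeled TNYL-RAW peptide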
# Target sequence (P54760 whole entry, looked up, the tested form may be a part): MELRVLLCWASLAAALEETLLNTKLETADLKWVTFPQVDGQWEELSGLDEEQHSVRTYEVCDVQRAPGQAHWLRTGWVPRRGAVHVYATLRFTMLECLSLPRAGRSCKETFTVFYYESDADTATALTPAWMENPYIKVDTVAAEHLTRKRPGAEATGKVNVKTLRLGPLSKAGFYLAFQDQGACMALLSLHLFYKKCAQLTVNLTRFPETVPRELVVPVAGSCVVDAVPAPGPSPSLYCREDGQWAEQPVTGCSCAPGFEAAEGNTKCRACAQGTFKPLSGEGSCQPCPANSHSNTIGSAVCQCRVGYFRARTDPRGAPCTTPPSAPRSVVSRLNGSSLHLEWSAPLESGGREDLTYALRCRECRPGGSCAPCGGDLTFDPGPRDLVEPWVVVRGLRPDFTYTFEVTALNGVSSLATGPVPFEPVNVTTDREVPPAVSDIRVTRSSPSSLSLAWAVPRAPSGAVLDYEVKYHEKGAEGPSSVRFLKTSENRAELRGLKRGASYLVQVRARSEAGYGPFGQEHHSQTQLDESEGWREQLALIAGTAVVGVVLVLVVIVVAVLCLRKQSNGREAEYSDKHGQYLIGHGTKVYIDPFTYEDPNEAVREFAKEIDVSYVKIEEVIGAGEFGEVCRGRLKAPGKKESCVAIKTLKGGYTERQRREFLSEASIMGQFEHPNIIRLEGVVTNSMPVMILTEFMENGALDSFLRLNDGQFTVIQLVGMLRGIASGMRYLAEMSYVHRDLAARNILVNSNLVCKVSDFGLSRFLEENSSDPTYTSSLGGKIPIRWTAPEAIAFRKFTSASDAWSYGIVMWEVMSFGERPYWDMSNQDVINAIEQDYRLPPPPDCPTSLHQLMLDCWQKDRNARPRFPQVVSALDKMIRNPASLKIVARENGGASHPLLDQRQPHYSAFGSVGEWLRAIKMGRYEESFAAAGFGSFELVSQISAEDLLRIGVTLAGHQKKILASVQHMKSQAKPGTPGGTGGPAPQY
# CYP2C9 act – increases human cytochrome P450 2C9 activity. P11712. recombinant CYP2C9, luciferin-H conversion, luminescence; hits give high values; factor 1 = untreated enzyme, 0 = blocked. activation factor at 5 µM. 1.4% of 96,000 active;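 active means activation factor of 2 or more for CYP2C9 at a 5 µM dose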;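 further: 0 = sulfaphenazole-blocked wells and 1 = vehicle-only wells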
# CYP2C9 inhib – blocks human cytochrome P450 2C9; CYP2C9 Supersomes, luciferin-H conversion, luminescence; inhibition, % at 5 µM; P11712; 20% of 96,000 active;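 active means blocking of liver enzyme CYP2C9 beyond about 50% at 5 µM, limit read from the data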
# CYP2C19 activ – activators of human cytochrome P450 2C19; P33261; recombinant CYP2C19, luciferin-H EGE luminescence; hits give high values; 0 = fully inhibited enzyme, 1 = untreated enzyme; activation factor at 5 µM; 96,000 tested, under 10 active; AID 1025;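 active means activation factor of at least 2 at 5 µM in the primary screen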;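 further: 0 = wells with 2.5 mM tranylcypromine and 1 = vehicle-only wells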
# CYP2C19 inh – inhibitors of human CYP2C19. 21% of 96,000 active. CYP2C19 Supersomes, luciferin-H EGE luminescence, 30 min. P33261. inhibition, % at 5 µM. AID 778;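 active means CYP2C19 inhibition above a set limit at 5 µM in the primary screen, cut at about 50% in these data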;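 further: plate controls were negative control wells for no effect and 2.5 mM tranylcypromine positive control for full effect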
# Numbers without * were called inactive; · = no result shown.
SMILES,EphB4 ephrin blk,CYP2C9 act,CYP2C9 inhib,CYP2C19 activ,CYP2C19 inh
COc1ccc(CC(=O)Nc2nnc(SCc3ccccc3)s2)cc1S(=O)(=O)N1CCOCC1,6,0.1,90*,0.1,91*
COc1cc(OC)nc(NC(=O)CS(=O)(=O)c2ccccc2)n1,0,·,·,·,·
Cc1ccnc(Nc2nc(-c3c(C)nc4sccn34)cs2)c1,-5,0.8,25,0.7,26
Cc1ccc(C)c(NS(=O)(=O)c2cc(C(=O)NCCSC3CCCCC3)ccc2C)c1,4,0.2,79*,0.4,59*
O=C(COc1ccc(F)cc1)NC1CC1,-2,1,-4,1,0
COc1ccc(OCCCc2c(C)n[nH]c2C)cc1,-1,0.3,69*,0.2,85*
CCOC(=O)c1ccccc1NC(=O)c1cc(S(=O)(=O)N2CCOCC2)ccc1F,1,0.4,59*,0.5,45
Cc1ccc(F)cc1NC(=O)c1c(-c2ccccc2)noc1C,-2,0.9,13,0.5,53*
CCC1(C)N=C(c2ccc3c(c2)OCO3)CC(c2ccccc2O)N1 (stereo not drawn),-1,0.3,74*,0.4,59*
Cn1c(SCC(=O)c2ccc3c(c2)OCO3)nnc1-c1ccccn1,-3,0.8,15,0.5,52*
Cc1cc(C(C)(C)C)cc(S(=O)(=O)NCCO)c1C,3,3*,-197,0.6,42
CC1(NC(=O)N2CCOCC2)CCS(=O)(=O)C1 (stereo not drawn),-1,0.9,7,1,4
CCC(=O)Nc1nc2c(OC)ccc(OC)c2s1,-2,1,2,1.1,-7
CN(CC(=O)Nc1nc2ccc(F)cc2s1)S(=O)(=O)c1ccc(Cl)cc1,3,1.2,-18,1.2,-19
CCC(=O)c1ccc(OCC(O)CN2CCN(S(=O)(=O)N3CCCCC3)CC2)cc1 (stereo not drawn),-5,0.3,72*,0.5,52*
Cc1onc(-c2c(F)cccc2Cl)c1C(=O)N1C=CC(C(F)(F)Cl)=NCC1,-8,0.7,29,0.4,58*
O=C(NCCCN1CCCC1)c1ccc(CS(=O)(=O)c2ccc(Br)cc2)o1,7,0.9,13,0.9,6
Cc1sc2ncnc(N3CCN(CCOc4ccc(Cl)cc4)CC3)c2c1C,-13,0,99*,0,97*
O=C(COc1ccc(N2CC(C(=O)O)CC2=O)cc1)Nc1cccc(C(F)(F)F)c1 (stereo not drawn),4,1.2,-20,1,-4
O=C(c1ccccn1)c1conc1C(=O)c1ccc(Br)cc1,-3,0.4,57*,0.1,86*
O=c1ccc(/C=C/c2ccccc2)nn1Cc1ccc(Cl)cc1Cl,8,0.6,42,0.7,27
COc1ccc2nc(C(F)(F)C(F)(F)F)c(C#N)c(N)c2c1,-2,0.7,26,1,2
CCOc1ccc(NCc2nnc(SCC(=O)Nc3cc(C)on3)n2-c2ccc(OC)cc2)cc1,-10,1,-5,1,1
CCOC(=O)C1=C(CN2CCOCC2)NC(=O)NC1c1cc(C)ccc1C (stereo not drawn),1,0.7,26,0.8,23
CCCCn1nnnc1SCC(=O)Nc1ccc(C)cc1,-5,0.6,36,0.3,71*
SMILES,EphB4 ephrin blk,CYP2C9 act,CYP2C9 inhib,CYP2C19 activ,CYP2C19 inh
COc1ccccc1-c1cc(C(=O)Nc2c(C)n(C)n(-c3ccccc3)c2=O)no1,10,2.6*,-159,1,-1
C=CCNC(=O)CC(=O)N/N=C/c1cccc(Br)c1,-1,1.2,-16,1,0
CCC(C)n1c(SCC(=O)Nc2cc(C)on2)nc2ccccc2c1=O (stereo not drawn),4,0.5,52*,0.4,62*
Cc1ccc2cc3cc(C(=O)N(CC(=O)NC4CCCC4)c4cccc(C)c4C)sc3nc2c1,0,0.1,94*,0.5,47
O=C(NCc1cccnc1)c1noc2c1CCCC2,·,1.1,-8,0.3,67*
COc1cccc(OCCCCSc2ncccn2)c1,0,0.8,20,0.8,20
CC(O)C(NS(=O)(=O)c1ccc(Cl)cc1)C(=O)OCc1nnc(-c2ccccc2)o1 (stereo not drawn),7,1,4,1,2
CC(C)CSc1nnc2[nH]c(=O)cc(N)n12,4,·,·,·,·
CC(C)(C)c1nnc2sc(SCC(=O)c3ccccc3)nn2c1=O,-6,0.1,88*,0.6,36
CN1C(=O)C2(OCC(COc3ccc(Cl)cc3)O2)c2ccccc21 (stereo not drawn),-4,1.1,-8,0.7,32
CCOc1ccc(-n2ccnc2SCC(=O)Nc2nnc(C)s2)cc1,-4,0.8,21,0.8,18
O=C(NC(=S)N1CCCCC1)c1cccnc1,1,1.1,-5,0.9,11
COCCCNc1ncnc2sc3c(c12)CCC(C)C3 (stereo not drawn),2,·,·,·,·
O=C(Nc1sc2c(c1C(=O)c1ccc(Cl)cc1)CCCC2)c1cccnc1,-2,0.7,30,0.8,16
COC(=O)c1c(-c2ccco2)csc1NC(=O)C1CC=CCC1C(=O)O (stereo not drawn),0,1,4,1,5
Cc1cccc(N2C(=O)CC(N3CCOCC3)C2=O)c1 (stereo not drawn),·,1.1,-13,0.8,17
Cc1cc(=O)n2c3ccccc3n(CC(O)CN3CCCC3)c2c1C#N (stereo not drawn),0,1.1,-12,1.1,-6
Cc1cccc(C)c1OCC(=O)Nn1c(COc2ccccc2)nc2ccccc2c1=O,5,0.2,76*,0.9,13
CCSC1(SCC)N=C(N)C2(C#N)C(c3ccc(F)cc3)C12C#N (stereo not drawn),11,0.4,58*,0.4,62*
O=C(CCC1CCCC1)N1CCN(C2CCCC2)CC1,·,0.9,11,0.3,73*
CC(C)CNc1nc2c(c(=O)n(C)c(=O)n2C)n1Cc1cccc(Br)c1,-7,0.7,30,0.6,35
Cc1ccc(Nc2nc(-c3sc(NC(=O)c4ccco4)nc3C)cs2)cc1,3,0.7,28,0.8,22
CCOc1ccc(S(=O)(=O)NCCOC)cc1C,-3,3*,-198,0.1,89*
COc1ccccc1OCCCn1c(=O)oc2ccc(C)cc21,1,0.8,20,0.4,56*
O=C(CSc1ncn(-c2ccccc2)n1)c1cccs1,-2,0.3,71*,0.1,94*
SMILES,EphB4 ephrin blk,CYP2C9 act,CYP2C9 inhib,CYP2C19 activ,CYP2C19 inh
NC(=O)CC(NC(=S)NCc1ccccc1)C(=O)O (stereo not drawn),1,0.9,9,1,2
Cc1nn(-c2ccccc2)c2sc(C(=O)NC3CCCCC3)cc12,1,0.3,70*,0.8,23
O=S(=O)(c1cccs1)n1cnc2ccccc21,-3,1.4,-38,0.9,11
CCCCc1nc(N2CCOCC2)c(C#N)c2c1CCCC2,-5,0.5,49,0.7,30
C(=N\c1nc2ccccc2n1CCN1CCCCC1)/c1ccc2c(c1)OCO2,-6,0.8,24,0.8,19
O=C(COC(=O)Cc1ccc(S(=O)(=O)N2CCOCC2)s1)NCc1ccccc1,-7,0.9,6,0.9,5
